Most compounds without a hit are left out; they make up all but 3.4% or so of the library.
TEAD-YAP block = TEAD-YAP interaction inhibition, primary screen, TEAD-YAP interaction inhibitor project, luminescence, HEK-TIYL cells. TEAD-Gal4/YAP UAS-luciferase luminescence. inhibition, % at 9.12 µM. 1.4% of 640,000 active; in the data active = inhibition above about 32%;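 note: 0% = median of test compound wells and 100% = reference inhibitor wells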
MITF primary = MITF inhibitors, primary screen, biochemical, AlphaScreen, human; Microphthalmia-associated transcription factor (Homo sapiens), O75030; AlphaScreen MITF homodimerization, bead proximity signal; inhibition, % at 2.6 µM; 0.91% of 650,000 active; AID 1259374, 2018; in the data active = inhibition above about 50%;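 note: 0% = vehicle wells with protein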
FBW7 act = FBW7 E3 ligase activators, primary screen, biochemical, AlphaScreen, human | F-box/WD repeat-containing protein 7 (Homo sapiens), Q969H0 | normalized activity (activation), % at 26.1 µM | AlphaScreen FBW7–phospho-cyclin E peptide binding, activator screen | 0.13% of 650,000 active; in the data active = normalized activity above about 1.9%;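 note: purified mutant Fbw7 with reduced substrate affinity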
GPR151 ag = activators of human GPR151, primary screen, cell-based, PathHunter beta-arrestin, luminescence; G-protein coupled receptor 151 (Homo sapiens), Q8TDV0; PathHunter beta-arrestin GPR151 cells; activation, % at 11.2 µM; 1% of 650,000 active; AID 1508602, 2020; in the data active = activation above about 4.9%;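 note: 0% = median of compound wells and 100% = cells with positive control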
* marks the source's active call; other numbers are inactive results.

SMILES	TEAD-YAP block	MITF primary	FBW7 act	GPR151 ag
O=C(Nc1nc2ccccc2s1)c1cccc(Cl)c1Cl	-82	0	0	-1
CC(=O)Nc1ccc(NC(=O)c2ccnc(Nc3ccc(N4CCOCC4)cc3)c2)cc1	-4	1	0	-2
Cc1cc(C)cc(NC(=S)N(Cc2ccccc2)Cc2cccnc2)c1	3	4	0	0
COc1cccc(C(=O)NC(NC(=O)c2cccc(OC)c2)c2ccc(F)cc2)c1	6	0	0	0
Cc1cnc(NC(=O)c2ccc(Cn3ccnc3)cc2)s1	61*	0	0	-1
COc1ccc(NC(=O)c2c(NC(=O)c3cccs3)sc3c2CCC(C)C3)cc1 (configuration not stated)	-3	-13	0	0
O=C(OC[C@H]1O[C@H](OC(=O)c2cc(O)c(O)c(OC(=O)c3cc(O)c(O)c(O)c3)c2)[C@H](OC(=O)c2cc(O)c(O)c(OC(=O)c3cc(O)c(O)c(O)c3)c2)[C@@H](OC(=O)c2cc(O)c(O)c(OC(=O)c3cc(O)c(O)c(O)c3)c2)[C@@H]1OC(=O)c1cc(O)c(O)c(OC(=O)c2cc(O)c(O)c(O)c2)c1)c1cc(O)c(O)c(OC(=O)c2cc(O)c(O)c(O)c2)c1	4	112*	0	0
CCCCOC(=O)c1cccc(NC(=O)COc2ccc(Br)cc2Br)c1	58*	-4	0	0
CC(=O)Nc1cccc(-c2cnc(N3CCN(C(=O)c4ccco4)CC3)c3nccn23)c1	92*	16	3.2*	-5
Cc1[nH]n(-c2nc(-c3ccccc3)cs2)c(=O)c1C(c1ccccc1)C(C#N)C(N)=O (configuration not stated)	59*	-7	0	0
O=C(c1cc(-c2cccs2)n(CC(=O)N2CCCc3ccccc32)n1)N1CCOCC1	51*	-5	0	0
CCn1c(C)nc2cc(C(=O)N/N=C/c3ccc(O)c(O)c3O)ccc21	-2	75*	-1	-2
Cc1nn(C)c(C)c1-c1cccc(C(N)=O)c1	0	-5	0	0
CC(C)(C)C(=O)Nc1ccc(NC(=O)c2cccs2)nc1	94*	4	0	-4
COc1ccc(O)c(C2=Nc3ccccc3N=C(c3ccccc3)C2)c1	-46	10	2.1*	2
CC(=O)c1ccc(OCCCC(=O)Nc2nc(-c3ccccc3)c(C)s2)cc1	-1	1	0	-2
CC(=O)Nc1cccc(-c2cnc3c(N4CCN(C(=O)c5ccco5)CC4)nccn23)c1	93*	-9	0	-5
Cc1cc(=O)n2nc(N(C)CC(=O)NCCC3=CCCCC3)sc2n1	-9	10	0	0
Cc1ccn2cc(-c3ccc(Cl)cc3)nc2c1	78*	18	1	-9
COc1cccc(/C=C2\SC(=Nc3ccc(O)cc3)NC2=O)c1OC	46*	4	0	3
O=[N+]([O-])c1ccc(S(=O)(=O)Nc2cccc3cc4ccccc4nc23)cc1	80*	24	0	-1
CCCNc1nc(Nc2ccc(N3CCOCC3)cc2)nc2c1ncn2-c1ccsc1	47*	10	0	4
COc1ccc(C(C)(C)C)cc1NC(=O)COC(=O)c1cc(=O)c2ccccc2o1	-8	-3	0	-2
COc1cc(NC(=O)Cc2ccc(Cl)cc2)c(OC)cc1Cl	3	50	0	0
COc1ccc(CN2C[C@@H]3C[C@@H](c4ccccc4C)N4CCC[C@@]34C2=O)cc1	-6	4	0	-2
SMILES	TEAD-YAP block	MITF primary	FBW7 act	GPR151 ag
Cc1ccc(C(=O)COC(=O)CN2C(=O)C3C4CCC(C4)C3C2=O)cc1[N+](=O)[O-] (configuration not stated)	-7	-14	0	-1
COc1ccc(OC)c(CNc2ncc(-c3cccc(Cl)c3)n2C)c1	45*	37	0	-1
Cc1cc(=O)oc2cc(OC(C)C(=O)NCc3ccccc3)ccc12 (configuration not stated)	-2	-9	0	2
COc1ccc2oc(=Nc3ccccc3)c(-c3nc4ccccc4[nH]3)cc2c1	-21	9	0	-2
CC(=O)Nc1cc(CNCc2ccc3c(c2)OCO3)cc(C(=O)N2C[C@@H](C)O[C@@H](C)C2)c1	-4	7	0	0
O=C(Nc1ccc(Oc2ccccc2)cc1)c1ccc(F)c(S(=O)(=O)N2CCN(C3CCCCC3)CC2)c1	42*	-2	0	2
CC1(Cc2ccc(C(F)(F)F)o2)C(=O)Nc2ccc(-c3cccnc3)cc21 (configuration not stated)	40*	2	1	1
CCN1C=C(C(=O)OC)C(c2cccc(OCc3ccccc3)c2)C(C(=O)OC)=C1	-2	4	2.0*	1
Cc1cc(C)cc(NC(=O)NC2CCN(CC(=O)Nc3ccc4c(c3)OCO4)CC2)c1	-3	21	0	0
COc1cccc(-c2nnc3n2N=C(c2ccc(Br)cc2)CS3)c1	0	0	0	1
CCC(Cc1ccccc1)NS(=O)(=O)c1ccc2c(c1)SCC(=O)N2 (configuration not stated)	-6	-13	0	0
Cc1cc(-c2cncnc2C2CCCNC2)on1 (configuration not stated)	-1	-2	0	0
CCOC(=O)c1[nH]c2ccccc2c1NC=O	10	-4	1.9*	-1
